According to PubChem BioAssay (NCATS):
Results filed as inconclusive are left out. Entries that show only a call come without a potency. Active and inactive are the calls of the source. Unless noted, the call rests on the fitted dose curve; in most records, active means well fitted curve in the direction sought with a large enough effect; inconclusive means small, poorly fitted or top-dose-only effect, or another doubt; inactive means no such curve, though single readings can be large; an effect the other way counts as inactive or inconclusive.

Experiments:
[1] = Cell Viability - Hek293 (AID 427;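 active means compounds whose dose-response curve shows a full or clear partial loss of cell viability, called from curve shape rather than a numeric limit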;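 further: potency means the concentration at half of the fitted maximal effect; cells exposed to compound for 40 hours at 37 °C before reading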); conditions: qHTS
Procedure, shortened: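 HEK293 cells in complete medium were exposed to compound for 40 hr at 37 °C, then cellular ATP was read by CellTiter-Glo luminescence. Data were normalized to DMSO (basal) and 100 uM tamoxifen (100% inhibition), and AC50 came from Hill fits.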

[2] = Cell Viability - SK-N-SH (AID 435; calls by dose curve; further: potency means the concentration at half of the fitted maximal effect); conditions: SK-N-SH neuroblastoma cell viability qHTS
Procedure, shortened: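 qHTS cytotoxicity: CellTiter-Glo ATP luminescence after 40 h compound exposure of human neuroblastoma SK-N-SH cells at 37 °C. AC50 derived by Hill-equation fitting, with DMSO as basal and 100 uM tamoxifen as full inhibition.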

[3] = Cell Viability - N2a (AID 540); conditions: N2a mouse neuroblastoma cell viability; activity change, negative = cytotoxicity: at 92.2 µM (top of the series); further: nearly all actives have a fitted effect of over 45% in size
Procedure, shortened: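 CellTiter-Glo ATP luminescence, read 20 min after reagent at room temperature, reported viability following 40 h compound treatment at 37 °C. N2a mouse neuroblastoma cells seeded 1500/well; Hill equation gave AC50.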

[4] = Cellular Toxicity (caspase-3) HepG2 (AID 654); conditions: HepG2 caspase-3 activation, luminescence, 0% = DMSO only, 100% = tamoxifen; series mostly up to 92.2 µM;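 further: cells exposed to compound for 16 hours before reading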
Procedure, shortened: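 Caspase 3/7 activation is measured as a luminescence increase (aminoluciferin substrate) after 16 h compound exposure of human hepatocarcinoma HepG2 cells. AC50 values are Hill fits, scaled between DMSO baseline and 100 uM tamoxifen stimulation.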

[5] = Cellular Toxicity (caspase-3) Mesangial (AID 660); conditions: mesangial cells, normalized: DMSO 0%, 100 µM tamoxifen 100%; series mostly up to 91.7 µM;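 further: combined caspase 3 and 7 activity read by Caspase-Glo luminescence; cells exposed to compound for 16 h before the caspase read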
Procedure, shortened: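 Caspase 3/7 activation measured by Caspase-Glo 3/7 luminescence (20 min, room temperature) following 16 h exposure of mesangial cells (1000/well); AC50 from Hill-equation fit, normalized to DMSO and 100 uM tamoxifen.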

[6] = Cellular Toxicity (caspase-3) Hek293 (AID 664); conditions: HEK293 caspase-3 activation, DMSO = 0%, 100 µM tamoxifen = 100%; at 92.2 µM (top of the series);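 further: cells exposed to compound for 16 h at 37 °C before readout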
Procedure, shortened: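 Concentration-response qHTS: caspase 3/7 activation measured by luminescent aminoluciferin substrate cleavage after 16 h compound exposure of Hek 293 cells. AC50 from Hill equation, with DMSO as basal and 100 uM tamoxifen as 100%.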

[7] = MultiTox-Fluor Cytotoxicity Assay - LYMP1-002 - Dead Cells (AID 960); conditions: LYMP1-002 lymphoblastoid cells, dead-cell protease fluorescence; series mostly up to 46.1 µM; further: nearly all actives have a fitted effect of over 60% in size
Procedure, shortened: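 Dead-cell fluorescence (Ex/Em 485/520) after 16 h compound exposure at 37 C of LYMP1-002 lymphoblastoid cells in complete medium; AC50 by Hill equation, with data scaled between DMSO and 15 uM tetraoctylammonium bromide.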

[8] = Cell Viability - LYMP2-026 (AID 989); conditions: LYMP2-026 lymphoblastoid cell viability, qHTS; series mostly up to 92.2 µM; further: nearly all actives have a fitted effect of over 50% in size
Procedure, shortened: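 Cytotoxicity read as ATP-dependent luminescence (CellTiter-Glo, 30 min room temperature) after 24 h compound treatment at 37 C. LYMP2-026 lymphoblastoid line seeded at 2500 cells/well; AC50 derived by standard Hill equation.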

[9] = Cell Viability - LYMP1-002 - Assay at 24 hr (AID 993); conditions: LYMP1-002 lymphoblastoid cells viability; series mostly up to 92.2 µM
Procedure, shortened: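 qHTS cytotoxicity at 24 h: CellTiter-Glo ATP luminescence in lymphoblastoid line LYMP1-002 incubated with compound at 37 °C. Concentration-response modeled with the Hill equation for AC50; tetraoctylammonium bromide served as positive control.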

[10] = qHTS assay for small molecule agonists of retinoid X receptor alpha signaling (AID 588544); conditions: HEK293T RXRa-UAS-bla, beta-lactamase reporter, 18 h; 530 nm emission
[11] = target: Thyroid hormone receptor beta (Homo sapiens) (UniProt P10828); assay: qHTS assay for small molecule agonists of thyroid hormone receptor beta signaling (AID 588545; calls by dose curve); conditions: TR-UAS-bla GripTite HEK 293, beta-lactamase ratio, agonist mode, 18 h; series mostly up to 76.7 µM
Chain of Thyroid hormone receptor beta (Homo sapiens) (P10828 whole entry, looked up): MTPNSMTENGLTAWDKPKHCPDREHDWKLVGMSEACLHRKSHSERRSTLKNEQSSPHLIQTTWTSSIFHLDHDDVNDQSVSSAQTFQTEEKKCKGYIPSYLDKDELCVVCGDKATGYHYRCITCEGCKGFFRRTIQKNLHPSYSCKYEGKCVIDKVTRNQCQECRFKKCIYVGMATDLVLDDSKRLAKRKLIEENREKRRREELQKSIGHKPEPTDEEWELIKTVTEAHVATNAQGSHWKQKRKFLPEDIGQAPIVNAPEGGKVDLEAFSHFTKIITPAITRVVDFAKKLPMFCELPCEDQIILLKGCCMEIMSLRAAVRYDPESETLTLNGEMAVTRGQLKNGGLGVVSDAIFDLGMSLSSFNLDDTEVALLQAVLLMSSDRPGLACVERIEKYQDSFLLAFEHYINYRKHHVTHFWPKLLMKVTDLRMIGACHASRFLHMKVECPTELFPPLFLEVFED
Procedure, shortened: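 HEK 293 TR-UAS-bla; agonist mode; 18 hrs, 37 C; CCF4, ex 405/em 460 and 530 nm; norm. T3 10 nM = 100%, DMSO = 0%; Hill fit → EC50, efficacy.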

[12] = target: Retinoic acid receptor RXR-alpha (Homo sapiens) (UniProt P19793); assay: qHTS assay for small molecule antagonists of retinoid X receptor alpha signaling (AID 588546; active means well fitted inhibition curve with a large enough effect in the signal ratio, with a control signal flat, not every such curve was filed as active; the % refers to the signal ratio;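 further: cells stimulated with 9-cis-retinoic acid as agonist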); conditions: HEK293T RXRa-UAS-bla, beta-lactamase ratio, antagonist mode
Chain of Retinoic acid receptor RXR-alpha (Homo sapiens) (P19793 whole entry, looked up): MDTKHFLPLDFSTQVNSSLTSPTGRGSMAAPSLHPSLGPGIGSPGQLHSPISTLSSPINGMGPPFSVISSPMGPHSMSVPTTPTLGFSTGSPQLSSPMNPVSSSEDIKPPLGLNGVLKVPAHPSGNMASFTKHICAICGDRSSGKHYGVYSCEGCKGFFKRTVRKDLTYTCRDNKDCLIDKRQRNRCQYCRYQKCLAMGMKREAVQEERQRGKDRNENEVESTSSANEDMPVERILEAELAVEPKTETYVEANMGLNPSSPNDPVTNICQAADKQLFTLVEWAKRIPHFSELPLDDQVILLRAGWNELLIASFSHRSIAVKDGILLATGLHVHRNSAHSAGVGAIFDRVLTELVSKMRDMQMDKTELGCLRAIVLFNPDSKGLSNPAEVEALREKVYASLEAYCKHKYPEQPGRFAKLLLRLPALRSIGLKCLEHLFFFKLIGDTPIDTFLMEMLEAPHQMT
Procedure, shortened: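 Beta-lactamase reporter inhibition, read as CCF4 fluorescence ratio (ex 405, em 460/530 nm) after 2 h at RT. HEK293T UAS-bla cells, 2500/well, were stimulated with 9-cis-RA at 500 or 100 nM final alongside test compound for 18 h at 37 C.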

[13] = target: Tumor necrosis factor (Homo sapiens) (UniProt P01375); assay: qHTS assay to identify small molecules that stimulate Tumor Necrosis Factor-alpha (TNF-alpha) secretion (AID 651757; active means well fitted curve in the direction sought with a large enough effect in the signal ratio; the % refers to the signal ratio); conditions: Human cells, HTRF 665/615 ratio; series mostly up to 92.2 µM
Chain of Tumor necrosis factor (Homo sapiens) (P01375 whole entry, looked up): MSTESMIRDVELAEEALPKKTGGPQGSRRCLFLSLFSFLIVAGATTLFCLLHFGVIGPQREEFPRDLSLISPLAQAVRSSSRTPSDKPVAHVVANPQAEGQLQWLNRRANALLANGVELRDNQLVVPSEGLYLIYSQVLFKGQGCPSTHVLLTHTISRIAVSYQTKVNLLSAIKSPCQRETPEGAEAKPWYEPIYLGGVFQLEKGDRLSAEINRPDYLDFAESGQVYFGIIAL
Procedure, shortened: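 Secreted TNF-alpha quantified by TR-FRET sandwich of two labeled anti-TNF-alpha antibodies, incubated 3 hr at room temperature. Preceded by 17 hr, 37 C compound treatment of THP-1 cells at 3000 cells/well.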

[14] = target: Nuclear receptor ROR-gamma (Homo sapiens) (UniProt P51449); assay: qHTS assay for small molecule antagonists of the retinoid-related orphan receptor gamma (ROR-gamma) signaling pathway (AID 651802); conditions: ROR-gamma antagonist cell reporter assay; series mostly up to 92.2 µM;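 further: CHO cells with doxycycline-induced ROR-gamma expression; luciferase reporter luminescence driven by ROR response element; nearly all actives have a fitted effect of over 60% in size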
Chain of Nuclear receptor ROR-gamma (Homo sapiens) (P51449 whole entry, looked up): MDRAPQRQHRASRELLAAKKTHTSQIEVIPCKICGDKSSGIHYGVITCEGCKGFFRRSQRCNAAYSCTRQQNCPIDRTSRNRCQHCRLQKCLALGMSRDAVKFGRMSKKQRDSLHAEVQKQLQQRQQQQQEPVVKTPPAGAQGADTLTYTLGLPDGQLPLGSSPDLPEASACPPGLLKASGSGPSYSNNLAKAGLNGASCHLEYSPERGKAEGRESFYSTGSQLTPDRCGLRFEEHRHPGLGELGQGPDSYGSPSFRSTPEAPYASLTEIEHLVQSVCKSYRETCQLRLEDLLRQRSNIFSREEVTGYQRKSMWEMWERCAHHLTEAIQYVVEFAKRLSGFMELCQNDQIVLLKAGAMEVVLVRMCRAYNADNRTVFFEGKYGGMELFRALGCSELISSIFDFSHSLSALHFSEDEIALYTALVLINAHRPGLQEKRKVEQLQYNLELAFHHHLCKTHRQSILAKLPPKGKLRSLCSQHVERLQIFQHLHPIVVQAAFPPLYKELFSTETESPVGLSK
Procedure, shortened: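 Luminescence (One-Glo, 30 min RT) measured 16 h after compound addition and doxycycline induction at 37C. Reporter: RORE-luciferase under TET-inducible ROR-gamma in CHO cells.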

[15] = qHTS assay for small molecule agonists of the antioxidant response element (ARE) signaling pathway measured by Nrf2-dependant transcriptional activity (AID 720636; active means well fitted curve in the direction sought with a large enough effect in the repeat runs; an effect the other way counts as inactive or inconclusive; further: potency means the concentration at half of the fitted maximal effect;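 on activation: HepG2 cells with an ARE-driven luciferase reporter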); conditions: ARE-luc HepG2, Nrf2 luciferase reporter, 16 h; series mostly up to 92.4 µM
Procedure, shortened: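 ONE-Glo luminescence, read 30 min after reagent addition at room temperature, reflected ARE reporter activity in HepG2 cells that had been incubated with compound for 16 hr at 37 C in 1% dialyzed FBS.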

[16] = qHTS assay for cell viability of the p53RE-bla HCT-116 cell line (AID 743292); conditions: p53RE-bla HCT-116 viability, ATP luminescence, 16 h; series mostly up to 95 µM; further: nearly all actives have a fitted effect of over 55% in size
Procedure, shortened: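 After plating at 4,000 cells per well and a 5 h rest at 37 C, HCT-116 cells carrying p53RE-bla received test chemicals in DMSO. Sixteen hours later at 37 C, CellTiter-Glo was added and luminescence recorded following 30 min at room temperature.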

[17] = MultiTox-Fluor Cytotoxicity Assay - LYMP1-001 - Dead Cells (AID 946); conditions: LYMP1-001 lymphoblastoid cells, dead-cell protease fluorescence; series mostly up to 92.2 µM
Procedure, shortened: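 LYMP1-001 lymphoblastoid cells (2500/well) treated 16 h at 37 C. Dead-cell protease cleavage of bis-AAF-R110 read at Ex/Em 485/520. Normalized to DMSO and 15 uM tetraoctylammonium bromide; AC50 from Hill fits.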

[18] = Cell Viability - LYMP1-002 - Assay at 16 hr (AID 948); conditions: LYMP1-002 lymphoblastoid cell viability; series mostly up to 92.2 µM
Procedure, shortened: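 ATP luminescence (CellTiter-Glo) was measured after 16 hr compound exposure at 37 C of 2500 lymphoblastoid LYMP1-002 cells per well. Concentration-response curves were fitted with the Hill equation to give AC50.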

[19] = Cell Viability - LYMP2-003 (AID 965); conditions: LYMP2-003 lymphoblastoid cell viability; series mostly up to 92.2 µM;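 further: cells exposed to compounds for 24 h before reading; nearly all actives have a fitted effect of over 50% in size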
Procedure, shortened: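 CellTiter-Glo luminescence quantified ATP loss after 24 h compound treatment of LYMP2-003 lymphoblastoid cells at 37 C. Titration series were fitted with the standard Hill equation to give AC50.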

[20] = Cell Viability - LYMP2-024 (AID 988); conditions: LYMP2-024 lymphoblastoid cell viability; series mostly up to 92.2 µM; further: nearly all actives have a fitted effect of over 60% in size
Procedure, shortened: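 Cytotoxicity was taken as a decrease in ATP (CellTiter-Glo luminescence) after 24 hr compound exposure at 37 C of LYMP2-024 lymphoblastoid cells, 2500 cells/well. Concentration-response data were fitted to the Hill equation to give AC50.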

SMILES | Potency [1] | Potency [2] | Potency [3] | outcome [4] | outcome [5] | caspase-3 activation [6] | Potency [7] | Potency [8] | Potency [9] | max response [10] [%] | Potency [11] | max response [12] | outcome [13] | Potency [14] | Potency [15] | Potency [16] | outcome [17] | outcome [18] | Potency [19] | Potency [20]
CCCCC(CC)COC(=O)c1ccc(C(=O)OCC(CC)CCCC)c(C(=O)OCC(CC)CCCC)c1 (centres undefined) | > 92 µM (inactive) | > 92 µM (inactive) | inactive | inactive | inactive | 16.8% (inactive) | inactive | inactive | inactive | -8.52 | inactive | 5.41% (inactive) | inactive | inactive | inactive | inactive | – | – | – | –
CC(C)OS(C)(=O)=O | > 92 µM (inactive) | – | inactive | inactive | inactive | -0.589% (inactive) | – | inactive | inactive | -2.85 | – | 0.937% (inactive) | inactive | – | inactive | – | inactive | inactive | inactive | inactive
CCCCOC(C)=O | > 92 µM (inactive) | > 92 µM (inactive) | inactive | inactive | inactive | -0.0829% (inactive) | inactive | inactive | inactive | 6.81 | inactive | 10.8% (inactive) | inactive | inactive | inactive | – | – | inactive | inactive | inactive
O=Cc1ccc(Cl)cc1Cl | > 92 µM (inactive) | > 92 µM (inactive) | inactive | inactive | inactive | -1.13% (inactive) | inactive | inactive | inactive | -11.7 | inactive | 2.38% (inactive) | inactive | inactive | inactive | – | inactive | inactive | inactive | inactive
Nc1cc(Cl)ccc1O | > 92 µM (inactive) | > 92 µM (inactive) | – | inactive | inactive | 4.86% (inactive) | inactive | inactive | inactive | – | inactive | -9.48% (inactive) | – | inactive | 21.1 µM (active) | inactive | inactive | inactive | inactive | inactive
Cc1ccc([N+](=O)[O-])cc1 | > 92 µM (inactive) | > 92 µM (inactive) | inactive | inactive | inactive | -0.449% (inactive) | inactive | inactive | inactive | -18.4 | inactive | 4.07% (inactive) | inactive | inactive | inactive | inactive | – | inactive | inactive | inactive
CC(C)[N+](=O)[O-] | > 92 µM (inactive) | > 92 µM (inactive) | inactive | inactive | inactive | -0.5% (inactive) | inactive | inactive | inactive | 5.89 | inactive | 14.3% (inactive) | inactive | inactive | inactive | inactive | inactive | inactive | inactive | inactive
